Ecoli rRNA inh: inhibits bacterial ribosomal RNA function over humanized ribosomes. E. coli WT GFP vs humanized-ribosome RFP mutants, fluorescence, 24 h; hits give low values; DMSO median 0, no signal -100. GFP signal change (wild-type ribosome), % (test concentration not listed). hit rate 1.6% among 350,000;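 active means significant combined selectivity score with lowered wild-type GFP, culture density cut under 30%, mutant RFP and density less affected; inactive means any of these conditions unmet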
FGF22 binding: binders of recombinant human FGF22 by thermal shift. Q9HCT0. SYPRO orange fluorescence; percent of sucrose octasulfate shift, DMSO zero. activity (Tm shift, normalised), % at 9.99 µM. hit rate 1.5% among 340,000;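 active means mean Tm shift, scaled 0 neutral to 100 positive control, at about 1.3% or above, every replicate too, limit read from the data; inconclusive means no clear call, values can overlap the other calls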
Target sequence (Q9HCT0 whole entry, looked up): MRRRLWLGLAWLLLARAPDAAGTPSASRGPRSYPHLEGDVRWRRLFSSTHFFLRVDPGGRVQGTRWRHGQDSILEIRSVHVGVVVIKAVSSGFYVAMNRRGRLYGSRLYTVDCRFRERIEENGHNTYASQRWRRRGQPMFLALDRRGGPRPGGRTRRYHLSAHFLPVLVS
proKLK7 act: activates the human kallikrein-7 zymogen; P49862; purified proKLK7, EDANS-DABCYL substrate fluorescence; 100% is mature enzyme control, 0% vehicle; activation, % at 7 µM; hit rate 0.9% among 370,000;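 active means activation above the mean of all tested compounds plus 3 SD, computed per campaign excluding outliers beyond control limits, cut at about 13% in these data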
Target sequence (P49862 whole entry, looked up): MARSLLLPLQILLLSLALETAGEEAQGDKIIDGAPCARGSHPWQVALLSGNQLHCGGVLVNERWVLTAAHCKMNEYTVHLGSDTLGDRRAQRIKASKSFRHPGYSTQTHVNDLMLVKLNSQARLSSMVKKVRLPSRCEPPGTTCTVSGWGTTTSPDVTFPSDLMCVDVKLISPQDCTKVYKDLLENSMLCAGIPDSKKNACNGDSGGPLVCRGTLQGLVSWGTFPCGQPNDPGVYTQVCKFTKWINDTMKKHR
ADAM17 inh: inhibits human ADAM17; P78536; recombinant ADAM17, EDANS/DABCYL FRET peptide cleavage; inhibition, % at 6.95 µM; hit rate 0.83% among 370,000;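 active means inhibition above the mean of compounds lying between control limits plus 3 SD, set per campaign, cut at about 8.5% in these data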;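 further: 0% = DMSO-only wells as the low control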
ADAM10 inh: inhibitors of human ADAM10; AID 720582; inhibition, % at 7 µM; recombinant ADAM10, EDANS/DABCYL FRET peptide cleavage, 3 h; hit rate 0.62% among 370,000; O14672;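 active means inhibition above a per-campaign cutoff equal to the mean of compounds falling between control-based bounds plus 3 SD, cut at about 20% in these data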;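 further: 0% = DMSO wells while the 100% control is not disclosed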
AID977621: wild-type E. coli growth inhibition versus H69 humanized strain – H69 mutant RFP, wild-type GFP, cherry-pick, dose response; 1,900 tested, under 10 active; fluorescence, 24 h; activity change, negative = inhibition at 50 µM; AID 977621; shares compounds with Ecoli rRNA inh;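 active means Wild-type ribosome reporter drop at least double the humanized mutant ribosome reporter drop, growth loss under a set limit; inconclusive means no clear call, values can overlap the other calls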;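 further: wild-type GFP and H69 mutant RFP strains grown together 50/50 in each well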
AID977628: growth of wild-type and h24-humanized E. coli strains – h24 mutant RFP vs wild-type GFP, cherry-pick, dose response; shares compounds with Ecoli rRNA inh; E. coli WT GFP strain growth, fluorescence, 24 h; activity change, negative = inhibition at 50 µM; 1,900 tested, under 10 active;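 active means compound lowering the normal-ribosome reporter at least twice as much as the humanized-ribosome reporter, growth loss under a set limit; inconclusive means no clear call, values can overlap the other calls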;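 further: wild-type GFP and h24 humanized RFP strains co-cultured 1 to 1 per well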
Active calls of the source: *; i = inactive; ? = inconclusive; · = no result given. A selection: hits, their analogues and other compounds. The true share with any hit is near 3.8%.

SMILES	Ecoli rRNA inh	FGF22 binding	proKLK7 act	ADAM17 inh	ADAM10 inh	AID977621	others
COc1ccc(C2Nc3ccccc3C(=O)N2NC(C)=O)cc1OC (centres undefined)	19	0	11	-238	i	·
COc1cc(OC)cc(-c2nc3ccccc3c(=O)n2OC(=O)c2ccc(C)c(C)c2)c1	-22*	0	0	0	1	-8.3	AID977628=-3.7
NC(=O)c1ccccc1OCCOc1ccc(Br)cc1	-26*	0	0	-2	-6	7.6	AID977628=-1.7
O=C(Nc1nnc(S(=O)(=O)N2CCCCCC2)s1)c1ccccc1Br	-53	0	-1	0	-2	·
CCC(C)C(=O)Nc1nc2ccc(OC)cc2s1 (centres undefined)	-22*	0	1	-4	1	-21
Cc1ccc(NC(=O)COC(=O)CCNS(=O)(=O)c2c(Cl)cccc2Cl)cc1	-14*	1	0	1	7	3.4	AID977628=-8.1
O=C(C[C@@H]1CC[C@@H]2[C@H](COC[C@@H](O)CN2Cc2nccs2)O1)NCc1ccc(Cl)cc1	4	0	·	·	·	·
O=C(C[C@@H]1C[C@@H]2c3cc(NC(=O)CC4CC4)ccc3O[C@@H]2[C@@H](CO)O1)NCc1ccc2c(c1)OCO2	1	1	·	·	·	·
C[C@H]1CN([C@@H](C)CO)C(=O)c2cc(NS(=O)(=O)c3ccccc3)ccc2O[C@@H]1CN(C)C(=O)Nc1cccc2ccccc12	-2	0	·	·	·	·
Cc1cccc(-c2ccc([C@@H]3[C@@H](CO)N4CCCCN(S(=O)(=O)c5ccccc5C)C[C@@H]34)cc2)c1	2	0	·	·	·	-5.1	AID977628=-2.2
Fc1cccc(NC(=S)NCCCN2CCOCC2)c1	·	·	1	-1	5	·
COc1ccc2c3c(n(C)c2c1)[C@@H](CO)N(C(=O)CN(C)C)CC31CN(Cc2cccnc2)C1	-1	·	·	·	·	·
N#CC(c1ccc(Cl)cc1)c1nc2ccccc2nc1C(F)(F)F (centres undefined)	·	·	0	4	8	·
O=C(Nc1cccnc1)c1ccc([N+](=O)[O-])o1	-19*	0	-1	0	-10	·	AID977628=?
CO[C@H]1CN(C)C(=O)c2ccc(NC(=O)C3CC3)cc2OC[C@@H](C)N(Cc2cncnc2)C[C@H]1C	1	·	·	·	·	·
CCN(CC)S(=O)(=O)c1cc(NC(=O)C(C)N2CCN(Cc3ccc4c(c3)OCO4)CC2)ccc1C (centres undefined)	-21*	0	-1	-2	-3	?
Cc1ccc(NC(=O)c2ccc3ncsc3c2)cc1S(=O)(=O)N(C)C	-23*	0	0	-7	-10	-4.7
O=C(CN1CCN(Cc2ccccc2)CC1)NC(=O)NCc1ccco1	·	·	1	-4	-7	·
COC(=O)c1sc(C(C)(C)C)cc1CS(=O)(=O)c1ccc(Cl)cc1	-31*	15*	1	2	7	1.6	AID977628=-3.8
CC(=O)NCCCNc1ccc([N+](=O)[O-])cc1	·	·	0	-2	-4	·
C[C@H](O)C#Cc1cnc2c(c1)C(=O)N([C@H](C)CO)C[C@H](C)[C@@H](CN(C)C(=O)CN1CCOCC1)O2	-1	0	·	·	·	·
O=C(Nc1ccc2c(c1)OCO2)N[C@@H]1CC[C@H](CCNC(=O)C2CCCC2)O[C@H]1CO	4	0	·	·	·	·
CC(=O)N(CCC1(c2ccc(C)cc2)CCOC(C(C)C)C1)Cc1ccco1 (centres undefined)	-20*	0	0	1	4	-14
CCOC(=O)c1ccc(NC(=O)c2ccc(OC(C)C)c(OC)c2)cc1	-26*	0	1	-1	14	-3.6	AID977628=-7.8
C[C@@H]1CN([C@@H](C)CO)C(=O)Cc2cc(NC(=O)c3ccncc3)ccc2O[C@H]1CN(C)Cc1ccc(Oc2ccccc2)cc1	-23	0	·	·	·	·
SMILES	Ecoli rRNA inh	FGF22 binding	proKLK7 act	ADAM17 inh	ADAM10 inh	AID977621	others
O=C(O)CNC(=O)C(c1ccccc1)c1ccccc1	-17*	0	0	0	3	-6.8	AID977628=-7
Cc1ccc(OCC(=O)O/N=C(\N)Cc2cccs2)cc1C	·	·	0	3	3	·
COc1ccc2c(c1)[C@H]1[C@H](CO2)[C@H](c2ccccc2)[C@]2(C)C(=O)Nc3cc(C)ccc3C(=O)N12	15	0	-1	1	3	·
CCOC(=O)c1sc(NC(=O)CCSC)nc1C	·	·	-1	-4	-18	·
Cn1ccc2cc(-c3ccc4ncnc(NCc5cccs5)c4c3)ccc21	-24*	0	-1	-10	-48	?	AID977628=-11
Cc1ccc(S(=O)(=O)Nc2ccc3c(c2)C(=O)N([C@H](C)CO)C[C@@H](C)[C@H](CN(C)C(=O)c2ccccc2)OCCCC[C@@H](C)O3)cc1	-16*	·	·	·	·	-4.5	AID977628=?
COc1ccc(NC(=O)N(C)C[C@@H]2OCCCC[C@H](C)Oc3ccc(NC(=O)CCCN(C)C)cc3C(=O)N([C@@H](C)CO)C[C@H]2C)cc1	1	0	·	·	·	·
CC(C)NC(=O)Nc1ccc2c(c1)CC(=O)N([C@@H](C)CO)C[C@@H](C)[C@H](CN(C)C(=O)Nc1ccccc1)O2	2	0	·	·	·	·
Cc1c(OC(C)C(=O)O)ccc2c3c(c(=O)oc12)CCCC3 (centres undefined)	-3	1	2	-261	i	·
CCOC(=O)c1c(NC(=O)CN2CCC(C)CC2)sc(C)c1C	-21*	0	0	-2	-2	2.2	AID977628=-14
CN(C)CCNc1ncnc2c1sc1nc(N3CCCC3)c3c(c12)CC(C)(C)OC3	-21*	0	-2	-5	-18	·	AID977628=-5.3
C=CCC[C@@H](Cc1ccc(F)cc1)C(=O)OC[C@H](Cc1c[nH]c2ccccc12)NC(=O)[C@@H](CC=C)CC(=O)N[C@H](CO)Cc1ccccc1	8	0	0	-1	3	·
O=C(C1CCCC1)N1CCCCN2[C@H](CO)[C@@H](c3ccc(C#CC4CC4)cc3)[C@H]2C1	·	0	·	·	·	·
C=C(C)Cn1c(=O)c2c(nc3n2CC(C)CN3Cc2ccccc2)n(C)c1=O (centres undefined)	-24*	0	0	0	-5	-16	AID977628=?
CO[C@@H]1CN(C)C(=O)c2ccc(NC(=O)c3ccccc3F)cc2OC[C@H](C)N(C(=O)c2ccccc2F)C[C@@H]1C	1	0	·	·	·	·
CCCn1c(C(C)Nc2nc(-c3ccc(C)cc3)cs2)nc2ccccc21 (centres undefined)	-16*	0	-1	-1	4	-14	AID977628=-1.6
COCc1cc(C)nc(SCC[N+](C)(C)CC(=O)c2ccc(Br)cc2)c1C#N	-30*	0	0	-3	-1	·	AID977628=-16
O=C(C[n+]1cc(-c2ccc(F)cc2)n2c1CCC2)c1cccs1	-16*	0	0	-2	-1	0.92	AID977628=2.6

High-throughput results (PubChem)
